PubChem BioAssay (NCI)
Compounds without any hit were thinned out: in the full panel of roughly 79,000, 15% have a hit. Values without a mark were called inactive. Activity calls are given as the source filed them. Cut-off read from the data, not from the text of the source: active = growth inhibition above about 70%; inactive = the rest.

Legend:
[1] = NCI Yeast Anticancer Drug Screen. Data for the rad52 strain (AID 147);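 note: 0% = growth of vehicle-treated control cultures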; conditions: S. cerevisiae rad52 mutant growth inhibition, stronger effect = higher value
Procedure, shortened: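 Growth of repair-deficient yeast cells was compared between compound-treated and vehicle-treated cultures to give percent inhibition.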

[2] = NCI Yeast Anticancer Drug Screen. Data for the wt1 strain (AID 149);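 note: 0% = growth of vehicle-treated wt1 cultures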; conditions: S. cerevisiae wt1 strain (SPY 50644) growth inhibition, stronger effect = higher value
Procedure, shortened: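 Measured: growth of wt1 yeast under compound versus vehicle treatment, reported as inhibition.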

[3] = NCI Yeast Anticancer Drug Screen. Data for the rad50EPP+ strain (AID 151);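 note: 0% = growth of vehicle-treated control cultures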; conditions: S. cerevisiae rad50 mutant strain, stronger effect = higher value
Procedure, shortened: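 Measured: growth inhibition of rad50EPP+ yeast. Reference: vehicle-treated controls. Screen uses strains with defined genetic alterations in DNA damage repair or cell cycle control.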

[4] = NCI Yeast Anticancer Drug Screen. Data for the mgt1 strain (AID 153); conditions: S. cerevisiae mgt1 mutant growth inhibition, stronger effect = higher value
Procedure, shortened: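 Compounds were applied to mgt1 mutant yeast, and growth was then compared against vehicle-treated control cultures to give percent inhibition.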

[5] = NCI Yeast Anticancer Drug Screen. Data for the rad50 strain (AID 155);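 note: 0% = growth of vehicle-only cultures of the same strain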; conditions: S. cerevisiae rad50 strain growth inhibition, stronger effect = higher value
Procedure, shortened: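 Growth of the mutant yeast was measured after compound exposure and referenced to vehicle-treated cultures.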

[6] = NCI Yeast Anticancer Drug Screen. Data for the mec2-1 strain (AID 157); conditions: S. cerevisiae mec2-1 strain, stronger effect = higher value
Procedure, shortened: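 Compounds were applied to mec2-1 yeast cells. Their growth was then compared with that of vehicle-treated cultures to give growth inhibition.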

[7] = NCI Yeast Anticancer Drug Screen. Data for the rad14 strain (AID 159);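 note: 0% = growth of vehicle-treated control cultures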; conditions: S. cerevisiae rad14 strain growth inhibition, stronger effect = higher value
Procedure, shortened: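 Here, inhibition of yeast growth was measured after compound exposure, using a strain with a genetic defect in DNA damage repair and vehicle-treated cultures as the reference.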

[8] = NCI Yeast Anticancer Drug Screen. Data for the sgs1 mgt1 strain (AID 161);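 note: 0% = growth of cultures given vehicle only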; conditions: S. cerevisiae sgs1 mgt1 strain, stronger effect = higher value
Procedure, shortened: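 Compounds are added to genetically altered yeast, and growth is compared with cultures given vehicle alone to give percent inhibition.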

[9] = NCI Yeast Anticancer Drug Screen. Data for the cln2 rad14 strain (AID 165);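 note: 0% = growth equal to vehicle treated cultures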; conditions: S. cerevisiae cln2 rad14 strain, stronger effect = higher value
Procedure, shortened: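 Strain: cln2 rad14 yeast, altered in cell cycle control and DNA damage repair. Read-out: growth inhibition vs vehicle.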

[10] = NCI Yeast Anticancer Drug Screen. Data for the wt2 strain (AID 169);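 note: 0% = growth of vehicle-treated yeast cultures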; conditions: S. cerevisiae wt2 strain growth inhibition, stronger effect = higher value
Procedure, shortened: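 Growth of compound-treated yeast is measured and expressed as inhibition relative to vehicle-only controls.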

[11] = NCI Yeast Anticancer Drug Screen. Data for the mlh1 strain (AID 171);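 note: 0% = growth of vehicle-treated control cultures of the same strain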; conditions: S. cerevisiae mlh1 strain growth inhibition, stronger effect = higher value
Procedure, shortened: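 Test agents were incubated with yeast bearing a defined DNA damage repair or cell cycle control alteration; values are growth inhibition normalised to vehicle-treated cultures.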

[12] = NCI Yeast Anticancer Drug Screen. Data for the sgs1 strain (AID 173);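 note: 0% = growth of vehicle-only control cultures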; conditions: S. cerevisiae sgs1 mutant, stronger effect = higher value
Procedure, shortened: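 Strain with an altered DNA repair or cell cycle pathway exposed to compound. Growth then measured. Value = inhibition versus vehicle control.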

[13] = NCI Yeast Anticancer Drug Screen. Data for the mlh1 rad18 strain (AID 175); conditions: S. cerevisiae mlh1 rad18 strain growth inhibition, stronger effect = higher value
Procedure, shortened: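 A repair-deficient yeast strain is exposed to test compound, and growth is scored relative to vehicle-treated controls.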

[14] = NCI Yeast Anticancer Drug Screen. Data for the rad18 strain (AID 177); conditions: S. cerevisiae rad18 mutant growth inhibition, stronger effect = higher value
Procedure, shortened: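 DNA-repair-defective yeast; compound treatment; growth inhibition scored against vehicle.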

[15] = NCI Yeast Anticancer Drug Screen. Data for the CLN2oe strain (AID 163);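 note: 0% = growth of vehicle-only control cultures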; conditions: S. cerevisiae CLN2oe strain, stronger effect = higher value
Procedure, shortened: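 Cells of an engineered yeast line with disturbed cell-cycle regulation are treated with compound. Inhibition of growth is then calculated relative to the vehicle-treated reference.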

[16] = NCI Yeast Anticancer Drug Screen. Data for the bub3 strain (AID 167); conditions: S. cerevisiae bub3 mutant strain, stronger effect = higher value
Procedure, shortened: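 Whole-cell yeast assay. The mutant strain was incubated with compounds, and growth inhibition was determined by comparison with vehicle-treated cells.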

[17] = at 5.0 µM (retest, dose inferred, filed as 0.5)
[18] = at 50.0 µM (retest, dose inferred, filed as 5.0)

Molecule `[O-][n+]1c2ccc(O)cc2nc2ccc(Cl)cc21` has a growth inhibition ([1]; at 1.2 µM) of 5%, a growth inhibition ([1]; at 3.7 µM) of 19% and a growth inhibition ([1]; at 11.0 µM) of 45%. The growth inhibition ([1]; at 33.0 µM) was 75% (active), the growth inhibition ([1]; at 100.0 µM) was 75% (active) and the growth inhibition ([2]; at 1.2 µM) was 4%. It also gave a growth inhibition ([2]; at 3.7 µM) of 9%, a growth inhibition ([2]; at 11.0 µM) of 23% and a growth inhibition ([2]; at 33.0 µM) of 34%. For the same molecule, the growth inhibition ([2]; at 100.0 µM) was 53%, the growth inhibition ([3]; at 1.2 µM) was 5% and the growth inhibition ([3]; at 3.7 µM) was 16%. For the same molecule, the growth inhibition ([3]; at 11.0 µM) was 37%, the growth inhibition ([3]; at 33.0 µM) was 57% and the growth inhibition ([3]; at 100.0 µM) was 56%. It also gave a growth inhibition ([4]; at 1.2 µM) of 8%, a growth inhibition ([4]; at 3.7 µM) of 22% and a growth inhibition ([4]; at 11.0 µM) of 34%. The growth inhibition ([4]; at 33.0 µM) was 65%, the growth inhibition ([4]; at 100.0 µM) was 81% (active) and the growth inhibition ([5]; at 1.2 µM) was 6%. The growth inhibition ([5]; at 3.7 µM) was 24%, the growth inhibition [5, 17] was -5% and the growth inhibition ([5]; at 11.0 µM) was 51%. For the same molecule, the growth inhibition ([5]; at 33.0 µM) was 81% (active), the growth inhibition [5, 18] was 17% and the growth inhibition ([5]; at 50.0 µM) was 81.9% (active). The growth inhibition ([5]; at 100.0 µM) was 84% (active), the growth inhibition ([6]; at 1.2 µM) was 0% and the growth inhibition ([6]; at 3.7 µM) was 9%. The growth inhibition [6, 17] was 5%, the growth inhibition ([6]; at 11.0 µM) was 25% and the growth inhibition ([6]; at 33.0 µM) was 41%. For the same molecule, the growth inhibition [6, 18] was -13%, the growth inhibition ([6]; at 50.0 µM) was 75% (active) and the growth inhibition ([6]; at 100.0 µM) was 51%. For the same molecule, the growth inhibition ([7]; at 1.2 µM) was 0%, the growth inhibition ([7]; at 3.7 µM) was 8% and the growth inhibition ([7]; at 11.0 µM) was 30%. For the same molecule, the growth inhibition ([7]; at 33.0 µM) was 58%, the growth inhibition ([7]; at 100.0 µM) was 73% (active) and the growth inhibition [8, 17] was -12%. For the same molecule, the growth inhibition [8, 18] was -1%, the growth inhibition ([8]; at 50.0 µM) was 67% and the growth inhibition [9, 17] was -4%. For the same molecule, the growth inhibition [9, 18] was 9%, the growth inhibition ([9]; at 50.0 µM) was 43.1% and the growth inhibition ([10]; at 1.2 µM) was 5%. The growth inhibition ([10]; at 3.7 µM) was 11%, the growth inhibition ([10]; at 11.0 µM) was 26% and the growth inhibition ([10]; at 33.0 µM) was 46%. The growth inhibition ([10]; at 100.0 µM) was 61%, the growth inhibition ([11]; at 1.2 µM) was 4% and the growth inhibition ([11]; at 3.7 µM) was 10%. The growth inhibition ([11]; at 11.0 µM) was 28%, the growth inhibition ([11]; at 33.0 µM) was 62% and the growth inhibition ([11]; at 100.0 µM) was 78% (active). The growth inhibition ([12]; at 1.2 µM) was 4%, the growth inhibition ([12]; at 3.7 µM) was 10% and the growth inhibition ([12]; at 11.0 µM) was 26%. For the same molecule, the growth inhibition ([12]; at 33.0 µM) was 46%, the growth inhibition ([12]; at 100.0 µM) was 59% and the growth inhibition [13, 17] was -24%. The growth inhibition [13, 18] was 53%, the growth inhibition ([13]; at 50.0 µM) was 86.8% (active) and the growth inhibition ([14]; at 1.2 µM) was 7%. For the same molecule, the growth inhibition ([14]; at 3.7 µM) was 23%, the growth inhibition ([14]; at 11.0 µM) was 47% and the growth inhibition ([14]; at 33.0 µM) was 79% (active). For the same molecule, the growth inhibition ([14]; at 100.0 µM) was 82% (active).
For `O=C1CSc2cc([N+](=O)[O-])ccc2N1`, the growth inhibition ([1]; at 1.2 µM) was 10%, the growth inhibition ([1]; at 3.7 µM) was 6% and the growth inhibition ([1]; at 11.0 µM) was 9%. The growth inhibition ([1]; at 33.0 µM) was 16%, the growth inhibition ([1]; at 100.0 µM) was 15% and the growth inhibition ([2]; at 1.2 µM) was 4%. The growth inhibition ([2]; at 3.7 µM) was 12%, the growth inhibition ([2]; at 11.0 µM) was 5% and the growth inhibition ([2]; at 33.0 µM) was 18%. It also gave a growth inhibition ([2]; at 100.0 µM) of -20%, a growth inhibition ([3]; at 1.2 µM) of -9% and a growth inhibition ([3]; at 3.7 µM) of 3%. For the same molecule, the growth inhibition ([3]; at 11.0 µM) was -4%, the growth inhibition ([3]; at 33.0 µM) was 3% and the growth inhibition ([3]; at 100.0 µM) was -6%. The growth inhibition ([4]; at 1.2 µM) was 0%, the growth inhibition ([4]; at 3.7 µM) was 3% and the growth inhibition ([4]; at 11.0 µM) was -3%. It also gave a growth inhibition ([4]; at 33.0 µM) of -8%, a growth inhibition ([4]; at 100.0 µM) of 3% and a growth inhibition ([5]; at 1.2 µM) of -20%. The growth inhibition ([5]; at 3.7 µM) was -6%, the growth inhibition [5, 17] was -1% and the growth inhibition ([5]; at 11.0 µM) was -22%. For the same molecule, the growth inhibition ([5]; at 33.0 µM) was -18%, the growth inhibition [5, 18] was -14% and the growth inhibition ([5]; at 50.0 µM) was 21.1%. For the same molecule, the growth inhibition ([5]; at 100.0 µM) was -17%, the growth inhibition ([6]; at 1.2 µM) was -4% and the growth inhibition ([6]; at 3.7 µM) was -5%. For the same molecule, the growth inhibition [6, 17] was -31%, the growth inhibition ([6]; at 11.0 µM) was -10% and the growth inhibition ([6]; at 33.0 µM) was -21%. It also gave a growth inhibition [6, 18] of -12%, a growth inhibition ([6]; at 50.0 µM) of -18.1% and a growth inhibition ([6]; at 100.0 µM) of -22%. The growth inhibition ([7]; at 1.2 µM) was -16%, the growth inhibition ([7]; at 3.7 µM) was -7% and the growth inhibition ([7]; at 11.0 µM) was -6%. For the same molecule, the growth inhibition ([7]; at 33.0 µM) was -10%, the growth inhibition ([7]; at 100.0 µM) was -11% and the growth inhibition [8, 17] was -14%. It also gave a growth inhibition [8, 18] of -14%, a growth inhibition ([8]; at 50.0 µM) of -11% and a growth inhibition ([15]; at 1.2 µM) of -3%. It also gave a growth inhibition ([15]; at 3.7 µM) of -14%, a growth inhibition ([15]; at 11.0 µM) of -8% and a growth inhibition ([15]; at 33.0 µM) of -19%. It also gave a growth inhibition ([15]; at 100.0 µM) of -13%, a growth inhibition [9, 17] of 23% and a growth inhibition [9, 18] of 27%. It also gave a growth inhibition ([9]; at 50.0 µM) of 22.4%, a growth inhibition ([16]; at 1.2 µM) of 8% and a growth inhibition ([16]; at 3.7 µM) of 9%. For the same molecule, the growth inhibition [16, 17] was 0%, the growth inhibition ([16]; at 11.0 µM) was 23% and the growth inhibition ([16]; at 33.0 µM) was 74% (active). The growth inhibition [16, 18] was 79% (active), the growth inhibition ([16]; at 50.0 µM) was 70.2% (active) and the growth inhibition ([16]; at 100.0 µM) was 91% (active). For the same molecule, the growth inhibition ([11]; at 1.2 µM) was 18%, the growth inhibition ([11]; at 3.7 µM) was 5% and the growth inhibition ([11]; at 11.0 µM) was 6%. It also gave a growth inhibition ([11]; at 33.0 µM) of 0%, a growth inhibition ([11]; at 100.0 µM) of -22% and a growth inhibition ([12]; at 1.2 µM) of 19%. The growth inhibition ([12]; at 3.7 µM) was 19%, the growth inhibition ([12]; at 11.0 µM) was 17% and the growth inhibition ([12]; at 33.0 µM) was 36%. The growth inhibition ([12]; at 100.0 µM) was 11%, the growth inhibition [13, 17] was -15% and the growth inhibition [13, 18] was -2%. The growth inhibition ([13]; at 50.0 µM) was -5.25%, the growth inhibition ([14]; at 1.2 µM) was 0% and the growth inhibition ([14]; at 3.7 µM) was -18%. For the same molecule, the growth inhibition ([14]; at 11.0 µM) was -3%, the growth inhibition ([14]; at 33.0 µM) was -2% and the growth inhibition ([14]; at 100.0 µM) was -13%.
